# Assays:
# Assay in all cases: PBM binding z-score (relative to random genomic background probes); higher = stronger binding; sequences stand for … in GC…GCGATTGACAGCGTAGAATGAAGG
# [1] = tested on: PPARg:RXRa DBDmut IVT, anti-RXR (DBD mutation: RXRa K156A/R161A, NR concentration 270 nM, RXRa partner concentration 90 nM)
# In short: (§1)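 The probes on custom Agilent 4×180K protein-binding microarrays were double-stranded, with 34-nt variable regions bearing direct-repeat seeds, single-nucleotide variants, half-site ablations and random human genomic background sequences. Incubation lasted 1 h with ligand-free nuclear receptor dimers in PBS pH 7.4, 2% milk, 0.02% Triton X-100, 1 mM DTT, 0.2 mg/mL BSA and 0.4 mg/ml salmon testes DNA. Antibodies against each partner (one per run) detected bound dimers, and fluorescence scans were regression-normalized. Binding z-scores take the random background probes as reference.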
# [2] = tested on: PPARg:RXRa IVT, anti-PPARg (NR concentration 270 nM, RXRa partner concentration 90 nM)
# In short: as §1
# [3] = tested on: PPARg DBDmut:RXRa IVT, anti-PPARg (DBD mutation: PPARg1 K132A/R137A, NR concentration 270 nM, RXRa partner concentration 90 nM)
# In short: as §1
# [4] = tested on: PPARg DBDmut IVT, anti-PPARg (DBD mutation: PPARg1 K132A/R137A, NR concentration 270 nM)
# In short: as §1
# [5] = tested on: PPARg homodimer (NR concentration 180 nM)
# In short: as §1
# [6] = tested on: PXR:RXRa (NR concentration 270 nM, RXRa partner concentration 90 nM)
# In short: as §1
# [7] = tested on: PXR homodimer (NR concentration 270 nM)
# In short: as §1
# [8] = tested on: RARa:RXR (NR concentration 270 nM, RXRa partner concentration 90 nM)
# In short: as §1
# [9] = tested on: RARa homodimer (NR concentration 270 nM)
# In short: as §1
# [10] = tested on: RARb:RXRa (NR concentration 270 nM, RXRa partner concentration 90 nM)
# In short: as §1
# [11] = tested on: RARb homodimer (NR concentration 270 nM)
# In short: as §1
# [12] = tested on: RARg:RXRa (NR concentration 270 nM, RXRa partner concentration 90 nM)
# In short: as §1
# [13] = tested on: RARg homodimer (NR concentration 270 nM)
# In short: as §1
# [14] = tested on: RXRa DBDmut IVT, anti-RXR (DBD mutation: RXRa K156A/R161A, NR concentration 90 nM)
# In short: as §1
# [15] = tested on: RXRa homodimer (NR concentration 180 nM)
# In short: as §1
# [16] = tested on: THRa:RXRa (NR concentration 90 nM, RXRa partner concentration 90 nM)
# In short: as §1
# [17] = tested on: THRa homodimer (NR concentration 90 nM)
# In short: as §1
# [18] = tested on: VDR homodimer (NR concentration 270 nM)
# In short: as §1
Sequence,PBM binding z-score [1],PBM binding z-score [2],PBM binding z-score [3],PBM binding z-score [4],PBM binding z-score [5],PBM binding z-score [6],PBM binding z-score [7],PBM binding z-score [8],PBM binding z-score [9],PBM binding z-score [10],PBM binding z-score [11],PBM binding z-score [12],PBM binding z-score [13],PBM binding z-score [14],PBM binding z-score [15],PBM binding z-score [16],PBM binding z-score [17],PBM binding z-score [18]
AGAATGAGGTTACCAGAGATCAGGGAAACGCTTG,3.82,3.51,1.02,-0.0941,0.651,1.95,-0.0597,2.47,0.341,2.15,0.721,2.28,1.8,1.1,2.88,3.28,0.705,0.106
AGTAAAAGTTCACTAGGTAACGTAAGATTCAGCT,2.43,4.33,0.938,1.34,2.48,3.04,2.08,2.39,1.61,4.39,3.39,4.08,4.93,4.22,3.39,1.8,0.341,3.76
CAAAATAGGTCAAGAGGTCAAAGTCCGCTTCCCG,7.42,7.83,2.31,1.62,5.84,6.31,2.24,7.5,2.71,5.7,6.03,8.39,7.82,2.72,8.82,4.28,1.76,3.91
CAAACTAGGTCACCGGAAGGTCATAGTCCGCATG,8.59,9.21,4.3,3.06,4.74,5.48,1.67,6.36,1.54,5.66,5.85,7.82,6.45,1.8,5.92,4.58,3.33,2.78
TAGCCTAGGTCATGGGCCTGTATACCACGCGAAC,1.69,3.19,0.382,-0.135,1.45,1.82,-0.611,3.17,0.359,3.97,3.34,4.47,4.67,0.485,3.9,3.23,1.31,0.584
ACTAGCAGGCCAAAGGTCACTCAAGATTAGTCCG,2.74,5.44,-0.0674,0.109,1.96,5.11,0.886,5.72,0.747,4.81,4.87,6.14,5.41,0.861,6.31,3.6,0.91,1.58
TATACTGGGTCAAAGGCCAGAGTACGAATGTCGA,6.17,7.37,3.19,3.85,5.01,2.33,0.331,3.3,0.721,3.59,2.9,3.96,3.88,0.958,3.99,2.24,0.212,1.37

# Source: the supplement of paper PMC6555819
